Bioassay records (PubChem)
Pf Dd2 growth: Plasmodium falciparum Dd2 growth inhibition. Potency, µM (titrated, usually from 28.9 µM), usual class: inhibitors. P. falciparum Dd2 growth, SYBR Green, 72 h. actives 4.3% (n = 120,000); active = well fitted inhibition curve with a large enough effect; also: nearly all actives have a fitted effect of over 65% in size
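Readout: SYBR Green fluorescence, 485 nm excitation, 535 nm emission, after ~16 h lysis at 37C. Before that, Dd2-infected red cells (2.5% hematocrit) grew 72 h with compound, 29 uM top final concentration.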
Large screens that a line does not name were inactive. Only a selection was taken, and hits are over-represented in it overall.

COc1cccc(C(=O)Nc2ccc3ncnc(N4CCCCC4)c3c2)c1	none
Cc1cccc(CNC(=O)CN2CC3CC(C2)[C@H]2CCCC(=O)N2C3)c1 (some centres not stated)	none
Cc1cc(C)n(CCC(=O)NCC23CCCC=C2N(CC2CC2)C(=O)CC3)n1 (configuration not stated)	none
O=C(C1CCCC1)N1CCC2(CC1)CC(N(C(=O)c1ccccc1)C1CC1)CCO2 (configuration not stated)	none
O=C(c1cccc(F)c1)N1CCCC(Cc2nc(C3CCOCC3)no2)C1 (configuration not stated)	none
COCCCNc1nc2c(S(=O)(=O)c3ccccc3)nnn2c2ccccc12	none
CCOC(=O)c1c(C)[nH]c(CCC(=O)NCCCN2CCN(c3ccc(F)cc3)CC2)c1C	none
Cn1cc(C(=O)N2CCC(c3noc(-c4ccccc4)n3)C2)cn1 (configuration not stated)	none
COc1ccc(N2CCOC3CCN(Cc4cccc(Cl)c4)CC3C2=O)cc1 (configuration not stated)	none
COc1ccccc1CN1CCCc2nc(C)nc(-c3ccc(O)cc3)c2C1	none
O=C1NC[C@@H](CCC(=O)N2CCCCC2)N2C[C@@H](NC(=S)Nc3ccc(Cl)cc3)C[C@@H]12	Pf Dd2 growth 6.31µM
COc1ccc(C(=O)N(C)C2CCc3ccccc32)cc1 (configuration not stated)	none
O=C(Nc1cc(Cl)ccc1Cl)c1ccc2c(c1)N(Cc1cccc(Cl)c1)C(=O)c1ccccc1S2=O (configuration not stated)	Pf Dd2 growth 4µM
O=C(c1ccc[n+]([O-])c1)N1CCOC(CC(c2ccccc2)c2ccccc2)C1 (configuration not stated)	none
CCc1ccc(-c2cn3c(n2)sc2cc(C(=O)NC4CCCCC4)ccc23)cc1	none
COc1ccc(C(=O)N2CCC3(CC2)NC(=O)N(c2ccccc2)N3)cc1OC	none
Cc1ccsc1C(=O)N1CCC2(CC1)CC(N(C(=O)c1ccccc1)C1CC1)CCO2 (configuration not stated)	none
Cc1cccc(NC(=O)N2CCc3c(c4ccccc4n3C)C2)c1C	none
Cc1cncc(C(=O)NC2CCN(c3ccc(=O)n(C)n3)CC2)c1	none
CNC(=O)CCn1ncc2cc(OC3CCc4cccc(-c5ccncc5)c43)ccc21 (configuration not stated)	none
CCCN1CCC(NC(=O)c2cc(COc3ccccc3)[nH]n2)CC1	none
COc1ccc(CN2C[C@H](O)C[C@H]2c2nc(-c3ccc(C)c(F)c3)no2)cc1	none
NC(=O)c1nc(Nc2ccccc2)sc1NC(=O)c1c(F)cccc1F	none
CC(C)(C)C1CCC2(CC1)NC(=O)N(CC(=O)NC1CCc3ccccc31)C2=O (configuration not stated)	none
Cc1c(CC(=O)NC(C)C2CC2)c2c(n1Cc1ccccc1F)CCCC2=O (configuration not stated)	Pf Dd2 growth 10µM
CCN1c2cc(C(=O)N3CCN(c4ccc(F)cc4)CC3)ccc2C(=O)N2CCCCC21 (configuration not stated)	none
Cc1cccc(C(=O)N2C(C(=O)NCC(C)C)COC23CCN(C(=O)c2ccccc2C)CC3)c1 (configuration not stated)	none
Cc1cc(C)cc(Nc2cc(-c3ccccc3)nc(C)n2)c1	Pf Dd2 growth 11.2µM
O=C(c1ccccc1F)N1CCC(N2C(=O)C(O)C23CCCCC3)CC1 (configuration not stated)	none
COCC(=O)NC[C@H]1Cn2c(-c3ccc(Cl)cc3)cnc2CO1	none
CCCN1CCCC12Cc1ccccc1CN(C(=O)C(C)C)C2 (configuration not stated)	Pf Dd2 growth 8.91µM
CN(CC(O)COc1cccc(CNCCOc2ccccc2)c1)C1CCCCC1 (configuration not stated)	Pf Dd2 growth 4.5µM
CCOC(=O)N1CCN(Cc2nc3cc(NC(=O)c4ccccc4OC)ccc3n2C(C)C)CC1	none
Cc1cccc(-c2ccc3c(c2)C(=O)N2CC[C@H](NC(=O)NC(C)C)C[C@H]2C(=O)N3)c1C	none
CCC1(N2CCN(S(=O)(=O)c3ccc(F)c(C)c3)CC2)CCN(S(C)(=O)=O)C1 (configuration not stated)	none
Cc1oc2c(c1C(=O)N1CCCCCC1)CN(Cc1cccc(F)c1)CC2	Pf Dd2 growth 4µM
Cc1ccc(C(=O)N2CCCCCNC(=O)[C@@H]3CCCC[C@@H]32)cn1	none
COc1cc(CN2C[C@@H](CO)[C@H](NC(=O)c3cccnc3)C2)ccc1F	none
COc1cc(NC(=O)c2ccc3c(c2)N(C)C2CCCCCN2C3=O)cc(OC)c1OC (configuration not stated)	none
CCNC(=O)NCC1c2cc(OC)c(OC)cc2CCN1C(=O)Nc1ccc(C)cc1 (configuration not stated)	none
NC(=O)CN1CCOC(Cc2cccc(C(F)(F)F)c2)C1 (configuration not stated)	none
C#CCNC(=O)c1nc(-c2ccc([S+](C)(=O)[O-])cc2)c2cnccn12	none
CCOCc1nc(C2CCCN(C(=O)COC)C2)no1 (configuration not stated)	none
Cc1c(-c2ccc(Cl)cc2)c(=O)oc2ccc(OC(=O)N3CCOCC3)cc12	none
COc1cccc(CN2Cc3cc(NC(=O)Cc4ccccc4)ccc3OCC2=O)c1	none
CC(C)CCN1CCCC2(CNc3ccccc3[S+](=O)([O-])N2)C1 (configuration not stated)	Pf Dd2 growth 13µM
COCC1CN(C2CCC2)CC12CCN(C(=O)c1cccc(C)c1)CC2 (configuration not stated)	Pf Dd2 growth 8.9µM
O=C(Cc1ccccc1)N1CCC(Cc2nc(-c3cccnc3)n[nH]2)C1 (configuration not stated)	none
Cc1ccc(OC2(C(=O)NCc3cccc(N(C)C)c3)CCNCC2)cc1	none
Cc1ccc(-c2ccc3nnc(CNC(=O)c4ccc(F)c(F)c4)n3n2)cc1C	none
Cc1[nH]c2ccccc2c1CC(=O)NCc1ccccc1-n1cncn1	none
COc1ccc(Nc2cc(C(=O)NCCCN3CCN(c4ccccc4F)CC3)c3ccccc3n2)c(OC)c1	Pf Dd2 growth 10µM
CCn1c(=O)n(CC)c2cc(N3CCCCC3)c(NC(=O)Nc3cc(C)cc(C)c3)cc21	Pf Dd2 growth 10µM
Cc1ccc(C2NC(=O)N(CC(=O)N(C)c3cccc(C)c3)C3=C2C(=O)OC3)cc1 (configuration not stated)	none
COc1ccccc1N1CCN(C(=O)c2cn(CC(C)C)c(=O)c3c2c2ccccc2n3C)CC1	Pf Dd2 growth 7.94µM
Cc1ccc(F)cc1S(=O)(=O)N1CCN(C2CCN(CCC(C)C)C2=O)CC1 (configuration not stated)	none
Cc1nn2c(c1-c1ccnn1C(C)C)N(C(=O)Cc1ccc(O)cc1)CCC2	none
COC1CCCN(c2ncc(C(C)(C)C(=O)O)c(N3CCOCC3)n2)C1 (configuration not stated)	none
Cc1ccc(NC(=O)N2CCN(c3nnnn3-c3cccc(C(F)(F)F)c3)CC2)cc1F	Pf Dd2 growth 7.94µM
O=C(Nc1cc(-c2nc3cc(Cl)ccc3o2)ccc1Cl)c1cc([N+](=O)[O-])ccc1N1CCOCC1	none
CN(C)c1ccc(CN2CCn3c(nnc3-c3ccc(Cl)cc3)C2)cc1	none
CC(NC(=O)C1CCN(C(=O)c2ncn3c2COC(c2ccc(Cl)cc2)C3)CC1)c1ccccc1 (configuration not stated)	none
O=C(NCCc1ccccc1)c1ccc(Cn2c(SCc3ccc(F)cc3)nc3cccnc32)cc1	none
CCOC(=O)c1cnc2c(C)cccc2c1Nc1ccc(OC(C)C)cc1	none
CC(C)NC(=O)N[C@H]1C[C@H]2C(=O)NC[C@@H](CCC(=O)N3CCCCC3)N2C1	none
CN1CCC2(CCC1=O)CN(CC(=O)NCc1ccccn1)CCN2C (configuration not stated)	none
Cc1cc(NC(=O)CSc2nc3c([nH]c4ccccc43)c(=O)n2-c2ccc(Cl)cc2)no1	none
